The text below walks through data of PubChem BioAssay (NCI).

Several values for one entry are separate records, joined by “and”; a condition that tells them apart may be missing. Equal entries are not always repeated. The panel holds about 83,000 compounds, 20% with a hit somewhere; the sample as a whole holds those more often.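 Interpretation: 100, growth as untreated; towards 0, rising growth inhibition; 0, no net growth; 0 to -100, cell death. Compounds scoring below 10 were considered active.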 Activity calls are given as the source filed them.

Test in all cases: NCI-60 one-dose screen, 48 h (100 = growth as untreated, 0 = no growth, -100 = all killed)
Assay [1] relates to DU-145 prostate.
Assay [2] concerns K-562 leukemia.
Assay [3] concerns MALME-3M melanoma.
Assay [4] concerns MDA-MB-231 breast.
In assay [5] the test system is RXF 393 renal.
Assay [6] deals with SF-268 CNS.
For assay [7], the system named is SF-295 CNS.
Assay [8] deals with SF-539 CNS.
Assay [9] has as its system UACC-257 melanoma.
The subject of assay [10] is M14 melanoma.

For `OCCN1CCN(CCO)CC1`, the growth in assay [1] (10 µM unless noted) is 117% (inactive) and 111% (inactive) and 123% (inactive); in assay [2] (10 µM unless noted) it was 96.3% (inactive) and 100% (inactive) and 104% (inactive); in [3] (10 µM unless noted), 105% (inactive) and 97.4% (inactive) and 107% (inactive); in [4] (10 µM unless noted), 106% (inactive) and 107% (inactive) and 114% (inactive); in assay [5] (10 µM unless noted), 114% (inactive) and 95.6% (inactive) and 120% (inactive); in assay [6] (10 µM unless noted), 107% (inactive) and 101% (inactive) and 105% (inactive). In addition, the growth is 94.9% (inactive) and 82.6% (inactive) and 110% (inactive) in assay [7] (10 µM unless noted); 105% (inactive) and 91.1% (inactive) and 106% (inactive) in assay [8] (10 µM unless noted); 117% (inactive) in [9] (10 µM unless noted).

On to `CC#C[C@]1(O)CC[C@H]2[C@@H]3CCC4=CC(=O)CCC4=C3[C@@H](c3ccc4c(c3)OCO4)C[C@@]21C`, for which the growth in assay [1] (10 µM) is 101% (inactive); in assay [1] (100 µM) it was -13.9% (active); in assay [2] (10 µM), 83% (inactive); in assay [2] (100 µM), 1.72% (active); in [3] (10 µM) it was 97.8% (inactive); in assay [3] (100 µM) it was -29.8% (active). For the same molecule, the growth in assay [4] (10 µM) is 62.1% (inactive); in assay [4] (100 µM), -42.9% (active); in assay [5] (10 µM), 69.5% (inactive); in [5] (100 µM) it was -50.7% (active); in assay [6] (10 µM) it was 71.3% (inactive); in assay [6] (100 µM), -4.41% (active). Besides, the growth was 58.5% (inactive) in [7] (10 µM); -41.1% (active) in assay [7] (100 µM); 75% (inactive) in [8] (10 µM); -58.8% (active) in assay [8] (100 µM); 90.1% (inactive) in assay [9] (10 µM); -38.7% (active) in assay [9] (100 µM). The growth in [10] (10 µM) is 81.9% (inactive); in assay [10] (100 µM), -53.8% (active).

As for `N#CC(C#N)=C/C=C/c1cccc([N+](=O)[O-])c1`, the growth in assay [1] (10 µM unless noted) is -26.8% (active) and -24.1% (active); in assay [2] (10 µM unless noted) it was 7.22% (active) and 3.61% (active); in assay [3] (10 µM unless noted) it was 7.87% (active); in assay [4] (10 µM unless noted), 9.84% (active) and 8.38% (active); in [5] (10 µM unless noted), -68.9% (active) and -73.5% (active); in assay [6] (10 µM unless noted), 6.01% (active) and -8.99% (active). In addition, the growth in assay [7] (10 µM unless noted) is 37.1% (inactive) and -41.1% (active); in assay [8] (10 µM unless noted) it was 8.63% (active) and 4.54% (active); in [9] (10 µM unless noted), -32% (active) and -64.4% (active).

With `CC(=O)Oc1cc(C(=O)O)cc(OC(C)=O)c1OC(C)=O`, the growth in assay [1] (10 µM unless noted) was 118% (inactive) and 113% (inactive); in [2] (10 µM unless noted), 108% (inactive); in assay [3] (10 µM unless noted), 115% (inactive) and 96.5% (inactive); in [4] (10 µM unless noted), 94% (inactive) and 97.3% (inactive); in assay [5] (10 µM unless noted), 99.5% (inactive) and 122% (inactive); in assay [6] (10 µM unless noted), 107% (inactive) and 102% (inactive). Further, the growth in assay [7] (10 µM unless noted) is 107% (inactive) and 102% (inactive); in [8] (10 µM unless noted) it was 121% (inactive) and 104% (inactive); in assay [9] (10 µM unless noted), 95.3% (inactive) and 90.7% (inactive).

On to `Nc1ccc(N=Nc2ccc(S(=O)(=O)O)cc2)cc1S(=O)(=O)O`, for which the growth was 112% (inactive) and 104% (inactive) in assay [1] (10 µM unless noted); 105% (inactive) in assay [2] (10 µM unless noted); 117% (inactive) and 112% (inactive) in [3] (10 µM unless noted); 88.2% (inactive) and 104% (inactive) in assay [4] (10 µM unless noted); 99.9% (inactive) and 61.2% (inactive) in assay [5] (10 µM unless noted); 95.2% (inactive) and 103% (inactive) in assay [6] (10 µM unless noted). Moreover, the growth in assay [7] (10 µM unless noted) is 121% (inactive) and 87.8% (inactive); in assay [8] (10 µM unless noted) it was 102% (inactive) and 100% (inactive); in assay [9] (10 µM unless noted) it was 150% (inactive).

As for `Cc1[nH]c(-c2nc3ccccc3[nH]2)c(C)c1C(=O)NC(C)C1CCCCC1` (stereo not drawn), the growth was 98.8% (inactive) in assay [1] (10 µM); -96.3% (active) in assay [1] (100 µM); 68.7% (inactive) in assay [2] (10 µM); -24.3% (active) in assay [2] (100 µM); 82.1% (inactive) in assay [3] (10 µM); -72.6% (active) in assay [3] (100 µM). Besides, the growth in assay [4] (10 µM) is 70.3% (inactive); in [4] (100 µM) it was -70.8% (active); in assay [5] (10 µM) it was 77.2% (inactive); in assay [5] (100 µM) it was -92% (active); in assay [6] (10 µM), 94.9% (inactive); in [6] (100 µM), -71.4% (active). Besides, the growth in assay [7] (10 µM) was 101% (inactive); in assay [7] (100 µM), -88.8% (active); in assay [8] (10 µM), 89.4% (inactive); in assay [8] (100 µM), -97.7% (active); in [9] (10 µM), 87% (inactive); in assay [9] (100 µM), -64.6% (active). In addition, the results for the growth in assay [10] (10 µM) and in assay [10] (100 µM) were 83.1% (inactive) and -73.2% (active), respectively.

As for `Cn1cc(-c2cc3c(Nc4ccc(CC(=O)Nc5cc(C(C)(C)C)on5)cc4)ncnc3[nH]2)cn1`, the growth in [1] (10 µM unless noted) is -15% (active) and -3.89% (active); in assay [2] (10 µM unless noted), 4.78% (active) and 3.56% (active); in [3] (10 µM unless noted), -50.5% (active) and -22.7% (active); in assay [4] (10 µM unless noted) it was -6.46% (active) and -3.49% (active); in assay [5] (10 µM unless noted), -51.7% (active) and -45.7% (active); in assay [6] (10 µM unless noted), -27.7% (active) and -23.3% (active). In addition, the growth in assay [7] (10 µM unless noted) is -0.861% (active) and 7.57% (active); in assay [8] (10 µM unless noted), -49.9% (active) and -49% (active); in [9] (10 µM unless noted) it was -11.9% (active) and -15.9% (active).

Take `CCc1ccccc1-n1c(N)c(C#N)c(-c2ccc(OC)c(OC)c2)c(C#N)c1=O`: the growth in assay [1] (10 µM) was 115% (inactive); in [1] (100 µM), 37.6% (inactive); in assay [2] (10 µM) it was 111% (inactive); in assay [2] (100 µM) it was 124% (inactive); in [3] (10 µM), 103% (inactive); in assay [3] (100 µM), -31.2% (active). Further, the growth is 105% (inactive) in [4] (10 µM); 23.3% (inactive) in assay [4] (100 µM); 111% (inactive) in assay [5] (10 µM); -21.6% (active) in assay [5] (100 µM); 102% (inactive) in [6] (10 µM); 0.0621% (active) in assay [6] (100 µM). The growth in assay [7] (10 µM) is 101% (inactive); in assay [7] (100 µM), 19.7% (inactive); in assay [8] (10 µM) it was 118% (inactive); in assay [8] (100 µM), -54.9% (active); in [9] (10 µM) it was 128% (inactive); in assay [9] (100 µM), 96.8% (inactive).
